Assay results taken from PubChem BioAssay AID1159580 (chemical genetic matrix, 2015).
The campaign covered roughly 5,500 compounds. About 2,000 (36%) were called active. Inconclusive results (about 18%) are left out. No stated cut-off is given here; in the data, active means normalized growth mostly below about 0.91 (no sharp cut-off); inconclusive means no clear call, values can overlap the other calls; inactive means mostly above about 0.92. Some of the results follow.

Test: chemical genetic growth profiling, strain panel (AID 1159580);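 further: tested at 20 µM; growth read once vehicle control cultures reached saturation at 30 °C; 1 = growth at the plate median or of vehicle wells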
Details: growth OD

Measured: normalized growth

Cn1c([N+](=O)[O-])cnc1COC(N)=O
inactive: S. cerevisiae deletion strains, locus YJR075W, strain HOC1, stronger effect = lower value 1.02 | S. cerevisiae deletion strains, locus YKL009W, strain mrt4, stronger effect = lower value 1.01 | S. cerevisiae deletion strains, locus YKL068W, stronger effect = lower value 0.991 | S. cerevisiae deletion strains, locus YKL085W, strain MDH1 (second series), stronger effect = lower value 0.994 | S. cerevisiae deletion strains, locus YKL085W, strain MDH1, stronger effect = lower value 0.994 | S. cerevisiae deletion strains, locus YKL160W, strain elf1, stronger effect = lower value 1.02 | S. cerevisiae deletion strains, locus YKL190W, strain CNB1, stronger effect = lower value 1 | S. cerevisiae deletion strains, locus YKR001C, strain vps1, stronger effect = lower value 0.976 | S. cerevisiae deletion strains, locus YKR026C, strain gcn3, stronger effect = lower value 0.998 | S. cerevisiae deletion strains, locus YKR091W, strain srl3, stronger effect = lower value 0.998 | S. cerevisiae deletion strains, locus YLL001W, strain dnm1, stronger effect = lower value 1.03 | S. cerevisiae deletion strains, locus YLL026W, stronger effect = lower value 1 | S. cerevisiae deletion strains, locus YLL041C, strain sdh2, stronger effect = lower value 0.993 | S. cerevisiae deletion strains, locus YLR027C, strain aat2, stronger effect = lower value 1.01 | S. cerevisiae deletion strains, locus YLR039C, strain RIC1, stronger effect = lower value 1.02 | S. cerevisiae deletion strains, locus YLR058C, strain SHM2, stronger effect = lower value 1.01 | S. cerevisiae deletion strains, locus YLR102C, strain apc9, stronger effect = lower value 0.986 | S. cerevisiae deletion strains, locus YLR113W, strain HOG1, stronger effect = lower value 1.03 | S. cerevisiae deletion strains, locus YLR221C, strain rsa3, stronger effect = lower value 0.978 | S. cerevisiae deletion strains, locus YLR258W, strain gsy2, stronger effect = lower value 1.02 | S. cerevisiae deletion strains, locus YLR262C, strain YPT6 (second series), stronger effect = lower value 1 | S. cerevisiae deletion strains, locus YLR262C, strain YPT6, stronger effect = lower value 1.05 | S. cerevisiae deletion strains, locus YLR268W, strain sec22, stronger effect = lower value 0.991 | S. cerevisiae deletion strains, locus YLR320W, strain mms22, stronger effect = lower value 0.983 | S. cerevisiae deletion strains, locus YLR330W, strain CHS5, stronger effect = lower value 1.01 | S. cerevisiae deletion strains, locus YLR342W, strain FKS1 (second series), stronger effect = lower value 0.982 | S. cerevisiae deletion strains, locus YLR342W, strain FKS1, stronger effect = lower value 0.998 | S. cerevisiae deletion strains, locus YLR357W, strain rsc2, stronger effect = lower value 0.989 | S. cerevisiae deletion strains, locus YLR370C, strain arc18, stronger effect = lower value 1.02 | S. cerevisiae deletion strains, locus YLR371W, strain rom2, stronger effect = lower value 0.988 | S. cerevisiae deletion strains, locus YLR384C, strain iki3, stronger effect = lower value 1 | S. cerevisiae deletion strains, locus YLR418C, strain cdc73, stronger effect = lower value 0.962 | S. cerevisiae deletion strains, locus YML016C, strain PPZ1, stronger effect = lower value 1 | S. cerevisiae deletion strains, locus YML032C, strain rad52, stronger effect = lower value 0.984 | S. cerevisiae deletion strains, locus YML120C, strain ndi1, stronger effect = lower value 0.999 | S. cerevisiae deletion strains, locus YML124C, strain tub3, stronger effect = lower value 0.99 | S. cerevisiae deletion strains, locus YMR058W, strain fet3, stronger effect = lower value 1.01 | S. cerevisiae deletion strains, locus YMR078C, strain ctf18, stronger effect = lower value 0.983 | S. cerevisiae deletion strains, locus YMR125W, strain sto1, stronger effect = lower value 0.991 | S. cerevisiae deletion strains, locus YMR129W, stronger effect = lower value 1.01 | S. cerevisiae deletion strains, locus YMR205C, strain PFK2, stronger effect = lower value 0.982 | S. cerevisiae deletion strains, locus YMR223W, strain ubp8, stronger effect = lower value 0.994 | S. cerevisiae deletion strains, locus YMR231W, strain pep5, stronger effect = lower value 1.01 | S. cerevisiae deletion strains, locus YMR263W, strain SAP30, stronger effect = lower value 1.01 | S. cerevisiae deletion strains, locus YMR307W, strain GAS1, stronger effect = lower value 0.981 | S. cerevisiae deletion strains, locus YNL067W, strain RPL9B, stronger effect = lower value 1.01 | S. cerevisiae deletion strains, locus YNL071W, strain lat1, stronger effect = lower value 1 | S. cerevisiae deletion strains, locus YNL153C, strain GIM3, stronger effect = lower value 1.01 | S. cerevisiae deletion strains, locus YNL183C, strain NPR1, stronger effect = lower value 0.957 | S. cerevisiae deletion strains, locus YNL209W, strain ssb2, stronger effect = lower value 1.01 | S. cerevisiae deletion strains, locus YNL233W, strain BNI4, stronger effect = lower value 1.01 | S. cerevisiae deletion strains, locus YNL248C, strain rpa49, stronger effect = lower value 0.995 | S. cerevisiae deletion strains, locus YNL250W, strain rad50, stronger effect = lower value 0.986 | S. cerevisiae deletion strains, locus YNL271C, strain bni1, stronger effect = lower value 0.978 | S. cerevisiae deletion strains, locus YNL298W, strain CLA4, stronger effect = lower value 0.988 | S. cerevisiae deletion strains, locus YNL307C, strain MCK1, stronger effect = lower value 0.984 | S. cerevisiae deletion strains, locus YNL322C, strain KRE1 (second series), stronger effect = lower value 1.02 | S. cerevisiae deletion strains, locus YNR049C, strain mso1, stronger effect = lower value 1.01 | S. cerevisiae deletion strains, locus YNR052C, strain pop2, stronger effect = lower value 0.989 | S. cerevisiae deletion strains, locus YOL006C, strain TOP1, stronger effect = lower value 1.05 | S. cerevisiae deletion strains, locus YOL012C, strain htz1 0.743 | S. cerevisiae deletion strains, locus YOL147C, strain pex11, stronger effect = lower value 0.981 | S. cerevisiae deletion strains, locus YOR001W, strain rrp6, stronger effect = lower value 0.963 | S. cerevisiae deletion strains, locus YOR061W, strain CKA2, stronger effect = lower value 1.01 | S. cerevisiae deletion strains, locus YOR069W, strain VPS5, stronger effect = lower value 1 | S. cerevisiae deletion strains, locus YOR070C, strain gyp1, stronger effect = lower value 0.996 | S. cerevisiae deletion strains, locus YOR080W, strain dia2, stronger effect = lower value 1.01 | S. cerevisiae deletion strains, locus YOR083W, strain WHI5, stronger effect = lower value 1.03 | S. cerevisiae deletion strains, locus YOR106W, strain vam3, stronger effect = lower value 1.03 | S. cerevisiae deletion strains, locus YOR136W, strain idh2, stronger effect = lower value 0.978 | S. cerevisiae deletion strains, locus YOR144C, strain elg1, stronger effect = lower value 0.972 | S. cerevisiae deletion strains, locus YOR184W, strain ser1, stronger effect = lower value 1.01 | S. cerevisiae deletion strains, locus YOR231W, strain MKK1, stronger effect = lower value 0.997 | S. cerevisiae deletion strains, locus YOR265W, strain rbl2, stronger effect = lower value 1 | S. cerevisiae deletion strains, locus YOR270C, strain vph1, stronger effect = lower value 1 | S. cerevisiae deletion strains, locus YOR290C, strain snf2, stronger effect = lower value 1.03 | S. cerevisiae deletion strains, locus YOR316C, strain cot1, stronger effect = lower value 0.993 | S. cerevisiae deletion strains, locus YPL051W, strain arl3, stronger effect = lower value 1.03 | S. cerevisiae deletion strains, locus YPL078C, strain atp4, stronger effect = lower value 1.03 | S. cerevisiae deletion strains, locus YPL106C, strain sse1, stronger effect = lower value 1.02 | S. cerevisiae deletion strains, locus YPL240C, strain hsp82, stronger effect = lower value 1.01 | S. cerevisiae deletion strains, locus YPL241C, strain CIN2, stronger effect = lower value 1.01 | S. cerevisiae deletion strains, locus YPL256C, strain CLN2, stronger effect = lower value 0.999 | S. cerevisiae deletion strains, locus YPR119W, strain clb2, stronger effect = lower value 0.981 | S. cerevisiae deletion strains, locus YPR141C, strain kar3, stronger effect = lower value 0.983 | S. cerevisiae deletion strains, locus YPR163C, strain tif3, stronger effect = lower value 0.99 | S. cerevisiae deletion strains, locus YPR167C, strain met16, stronger effect = lower value 0.992 | S. cerevisiae deletion strains, strain wtn01, stronger effect = lower value 0.984 | S. cerevisiae strains, strain wild type, stronger effect = lower value 1.01
